# Screening data deposited in PubChem BioAssay by National Center for Advancing Translational Sciences (NCATS).
# Shiga inhibitor – blocks Shiga toxin action in Vero cells; hit rate 9.2% among 290,000; AID 2315; Vero cells, Shiga toxin protein synthesis inhibition reporter; inhibition, % at 38.7 µM; in the data active = inhibition mostly above about 28%, no sharp cut-off; inactive = mostly below about 43%; note: 0% is about no effect
# Pf growth 48h – P. falciparum growth inhibition at 48 hours (one generation). P. falciparum luciferase growth in erythrocytes, 48 h. hit rate 5.9% among 310,000. Potency, µM (doses to about 28.7 µM), for the others: top-dose activity change, negative = inhibition, most hits filed as inhibitors; note: potency is the fitted concentration of half-maximal effect; % is set by controls: 0 for no effect and ±100 for the full control effect
#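 Luciferase-expressing parasites in RBCs, 2% Hct / 0.1% parasitemia final; RPMI 1640 + 0.5% Albumax; 37 C, 5% CO2, one generation; luminescence read-out, lower signal = inhibition.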
# Pf growth 96h – P. falciparum growth inhibition at 96 hour, primary screen for plastid delayed-death inhibitors | P. falciparum luciferase reporter growth, 96 h | Potency, µM (titrated, usually from 28.7 µM), inactives show top-dose activity change, negative = inhibition, hits mostly inhibitors | hit rate 6.9% among 320,000 | AID 504834; note: potency is the fitted concentration of half-maximal effect; % is set by controls: 0 for no effect and ±100 for the full control effect
#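 Delayed-death screen, second-generation endpoint: infected erythrocytes, 2% hematocrit, 0.05% parasitemia final; 96 hours at 37 C, 5% CO2; luciferase detection reagent; luminescence decrease equals reduced growth.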
# AMA1 RON2 block – disrupts binding of P. falciparum AMA1 to RON2; Potency, µM (series often up to 58.2 µM), for inactives: at the highest dose activity change, negative = inhibition, actives largely listed as inhibitors; hit rate 0.2% among 360,000; AID 720542; AlphaScreen AMA1-biotinylated RON2 peptide binding;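 note: potency is the fitted concentration of half-maximal effect; 0% = vehicle wells and -100% = peptide control; nearly all actives have a fitted effect of over 45% in size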
#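 AMA1 (3D7) with his tag at 25 nM final met compounds first, then biotinylated RON2 peptide at 25 nM; detection used donor plus acceptor beads, 10 µg/mL apiece, read by AlphaScreen after 30 min at room temperature.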
# Cycloheximide cs – affects cycloheximide protein synthesis inhibition readout, counter-screen; cell reporter, cycloheximide protein synthesis inhibition counterscreen; max response, %; hit rate 12% among 300,000; AID 2314; in the data active = max response mostly above about 13%, no sharp cut-off; inactive = mostly below about 14%; note: read at 38.3 µM for the half of the compounds with a filed dose; 0% is about no effect
# SARS PLP yeast – inhibitors of SARS-CoV papain-like protease in yeast; S. cerevisiae expressing SARS-CoV PLpro, growth rescue; Potency, µM (top dose mostly 32.9 µM), without a hit: at the highest dose activity, positive = growth rescue, actives largely listed as activators; hit rate 0.19% among 330,000; calls by dose curve; note: potency is the fitted concentration of half-maximal effect; 0% is about no effect; nearly all actives have a fitted effect of over 55% in size
# * = called active by the depositor; i = inactive; ? = inconclusive; nt = no result shown; + = active, no number; [ ] = dose if it differs, or a comment. The list is not random: actives were taken first. Their share in the collection is about 19%. Unless noted, calls come from the whole dose curve; as a rule, active = well fitted curve in the direction sought with a large enough effect; inconclusive = small, poorly fitted or top-dose-only effect, or another doubt; inactive = no such curve, though single readings can be large; an effect the other way counts as inactive or inconclusive.
SMILES,Shiga inhibitor,Pf growth 48h,Pf growth 96h,AMA1 RON2 block,Cycloheximide cs,SARS PLP yeast
O=C(c1ccc(Cl)c(S(=O)(=O)NCc2ccco2)c1)N1CCN(c2ccccc2F)CC1,-4.6,nt,?,-3.7%,13.9,14.1%
COc1c2c(nc3occc13)C(CC=C(C)C)(OC)C(=O)C=C2 (stereo not drawn),-7.1,36.3%,6.8%,-3.0%,-1.5,-0.2%
O=C(NCC(=O)N(CCc1ccccc1)C(C(=O)NC1CCCCC1)c1ccncc1)c1ccco1 (stereo not drawn),-15.4,?,11.4%,-7.4%,-1.1,27.1%
O=C(CCCOc1ccccc1)Nc1ccncc1,32.6,10.4%,0.7%,-13.0%,5.5,3.6%
CC1(c2ccc(NC(=O)c3ccccc3F)cc2)CC1(Cl)Cl (stereo not drawn),nt,91.6%,9.5%,15.5%,34.9*,-3.0%
CN(Cc1ccc(Br)cc1)C(=O)CCN1C(=O)c2cccc([N+](=O)[O-])c2C1=O,11.6,21.6%,33.2%,-4.2%,7.0,6.1%
CC12COC3(P(=O)(c4ccccc4)c4ccccc4)CC1CCC23CP(=O)(c1ccccc1)c1ccccc1 (stereo not drawn),21.0,1.17µM*,0.928µM*,-17.8%,0.2,-1.0%
Cc1ccc(NC(=O)c2ccco2)c(NC(=O)c2ccccc2C)c1,-4.0,35.2%,40.6%,-4.8%,6.1,0.2%
COc1ccc(N2CCN(CCN3C(=O)c4ccccc4C3=O)CC2)cc1,1.4,42.7%,23.0%,8.2%,-4.4,-2.5%
COc1cc(Cl)c(CN2CCC(CO)(CCOc3ccccc3)CC2)cc1OC,-11.8,?,?,-9.1%,-2.6,-0.5%
COc1ccc(CCNC(=O)[C@H](C)N2C(=O)N3CCc4c([nH]c5ccccc45)[C@@]3(C)C2=O)cc1,-3.5,?,?,-4.2%,-1.9,-23.7%
O=C(Cn1c(C(=O)N2CCN(C3CCCCC3)CC2)cc2sccc21)c1ccccc1,-17.8,?,-11.1%,-19.2%,-2.5,3.5%
CC(=O)NC1=NN(C(C)=O)C(C)(c2ccco2)S1 (stereo not drawn),58.9*,?,-10.7%,4.2%,43.3*,-7.3%
CN(C)CC/C=C1\c2cc(F)ccc2CSc2ccccc21,-5.5,13.1µM*,?,-1.6%,-1.8,-4.3%
COc1ccc(/C=C/C(=O)c2ccc(C)c([N+](=O)[O-])c2)cc1O,78.8*,18.9%,0.0%,-18.6%,46.2*,-92.4%
O=C(Nc1ccc2c(c1)OCO2)N1CCN(Cc2ccco2)CC1,11.9,?,4.0%,-4.0%,13.1*,-0.6%
O=C(Nc1nnc(SCC(=O)N2CCCCC2)s1)c1ccccc1F,30.1,26.7%,3.7%,9.1%,17.5,-1.4%
CC(C)(CC(=O)OCC(=O)Nc1ccccc1F)CC1=NS(=O)(=O)c2ccccc2N1,-2.8,?,11.7µM*,13.4%,-4.0,-1.9%
COc1ccc(C)cc1CN(C)c1ccc(S(=O)(=O)N2CCN(C)CC2)cn1,nt,10.4µM*,?,?,nt,2.0%
O=C(Nc1ccccc1C(=O)NCCCN1CCOCC1)c1ccc(F)cc1F,1.4,-17.0%,-3.2%,7.0%,15.2,2.9%
COc1cccc(NC(=O)c2sc3nc4n(c(=O)c3c2C)CCC4)c1,68.9*,58.8%,?,17.3%,48.8*,8.1%
COc1ccccc1N1CCN(S(=O)(=O)c2cccc(F)c2)CC1,-7.1,-3.6%,16.5%,20.9%,4.1,-15.1%
COc1cc(SC)ccc1C(=O)OCC(=O)NC1CC1,47.8,18.0%,33.8%,-13.5%,26.1*,2.4%
COc1ccc2cc([C@@H](C)C(=O)O)ccc2c1,nt,-6.7%,0.7%,0.0%,nt,nt
O=C(Cc1ccc(NC(=O)C2CCN(C(=O)c3ccccc3)CC2)cc1)Nc1ccc(C(=O)N2CCOCC2)cc1,nt,nt,nt,-19.3%,nt,nt
SMILES,Shiga inhibitor,Pf growth 48h,Pf growth 96h,AMA1 RON2 block,Cycloheximide cs,SARS PLP yeast
CCCC[C@]12Cc3cc(C#N)ccc3C(O1)c1c(c3cc(F)ccc3oc1=O)O2,i,-13.6%[5.75 µM],1.35µM*,nt,2.0,3.4%[6.58 µM]
S=c1[nH]nc(-c2ccc3ccccc3n2)n1-c1cc(Cl)cc(Cl)c1,-7.1,12.1%,4.15µM*,42.1%,-0.9,16.6%
O=C(O)C1CC=CCC1C(=O)NNc1ccccc1 (stereo not drawn),11.3,3.7%,9.6%,39.1%,9.5,0.2%
CN(C)c1cccc(C(=O)Nc2cccc(S(=O)(=O)NC3=NCCC3)c2)c1,69.7*,39.8%,56.2%,8.7%,32.9*,18.2%
Oc1ccc(Br)cc1-c1ccn[nH]1,42.4*,23.1%,29.9%,58.4%,10.1,-64.4%
Nc1nc(COc2ccc(F)cc2Cl)nc(N2CCCCC2)n1,-8.5,8.1%,17.8%,-4.5%,7.7,-11.8%
Cc1c(NC(=S)NC(=O)Cc2ccccc2)cccc1C(=O)O,10.3,-3.4%,44.0%,15.6%,11.0,2.3%
Cc1ccc(C(=O)CN2CCN(c3ccccn3)CC2)c(C)c1,-6.9,17.7%,?,5.1%,6.9,-0.3%
CCN(CC)Cc1c(O)ccc2c(=O)c(-c3ccccc3Cl)coc12,-7.0,-6.7%,372.2%,11.6%,0.1,0.7%
CCOC(=O)[C@H]1[C@H]2COc3ccc(Br)cc3[C@@H]2N2C(=O)c3ccc(Cl)cc3NC(=O)[C@@]12C,nt,9.28µM*,?,-2.9%,nt,-2.4%
CCOC(=O)C1(C)CCCN(C(=O)c2cccs2)C1 (stereo not drawn),nt,nt,nt,0.0%,nt,nt
CSc1cccc(NC(=O)Nc2ccccc2)c1,94.5,47.2%,-2.1%,-21.6%,34.1*,-14.6%
COc1cccc(/C=N/NC(=O)c2ccoc2C)c1O,85.6*,?,?,106.6%,38.3*,0.6%
COc1ccc(-n2c(-c3ccccc3)cc3c2CCCC3=O)cc1,-12.3,?,?,?,8.7,6.9%
Cc1c(C(=O)NCc2ccc3c(c2)OCO3)oc2ccc(S(=O)(=O)N3CCCCC3)cc12,-7.6,10.4µM*,?,3.1%,-3.4,2.7%
CCOc1cccc(C(=O)Nc2ccc(N(CC)CC)cc2)c1,15.3,17.8%,?,?,16.4,-2.4%
COC(=O)c1ccc(NC(=O)CSc2nncn2C)cc1,3.5,23.8%,23.0%,-13.4%,-0.5,-5.9%
C/C(=N/OC(=O)c1ccccc1Br)c1ccc(C)cc1,138.8*,52.0%,-25.1%,13.1%,66.2*,-28.2%
COc1ccc(-c2nc3c(-c4ccccc4)cnn3cc2C)cc1F,-6.5,?,?,-9.5%,-1.9,1.0%
COc1ccccc1-c1ccc(SCc2ccccc2)nn1,76.5*,53.4%,?,7.2%,37.9*,-8.6%
N#C/C(=N\Nc1ccc(F)cc1)C(=N)N1CCCCCC1,58.1*,i,-14.0%,12.8%,26.8*,4.2%
Cc1ccc(NC(=O)Cn2cc(C(=O)C3CC3)c3ccccc32)c(C)c1,36.2*,33.5%,2.0%,-14.2%,33.0*,1.7%
Cc1ccccc1OCCCC(=O)Nc1ccc(N2CCOCC2)cc1,-3.5,-21.8%,26.9%,-11.7%,2.0,0.8%
COc1ccc(-n2c(SCC(C)=O)nc3sc(C)c(C)c3c2=O)cc1,nt,-33.4%,?,0.6%,-3.2,-3.0%
CCC1(C2=CCCCC2)C(=O)NC(=S)N=C1N (stereo not drawn),nt,nt,nt,5.5%,nt,nt
CCOc1ccc2nc(N3CCCC(C(=O)NCCCN4CCCCC4)C3)sc2c1 (stereo not drawn),35.8*,-10.5%,-19.6%,-2.7%,19.7*,?
CCN(CC)c1ccc(/C=C(\C#N)C(N)=S)cc1,39.0,0.0%,?,-6.9%,24.7*,0.8%
